Screening data (PubChem)
TRHR ag: qHTS for Small Molecule Agonists and Allosteric Enhancers of Human TRH Receptor: Primary Screen for Agonists. activation, % at 2 µM. AID 493084, 2011. Thyrotropin-releasing hormone receptor (Homo sapiens), P34981. hit rate 0.18% among 360,000. TRHR cells, calcium flux fluo-8, FDSS agonist mode; further: 0% is about no effect
Target sequence (P34981 whole entry, looked up): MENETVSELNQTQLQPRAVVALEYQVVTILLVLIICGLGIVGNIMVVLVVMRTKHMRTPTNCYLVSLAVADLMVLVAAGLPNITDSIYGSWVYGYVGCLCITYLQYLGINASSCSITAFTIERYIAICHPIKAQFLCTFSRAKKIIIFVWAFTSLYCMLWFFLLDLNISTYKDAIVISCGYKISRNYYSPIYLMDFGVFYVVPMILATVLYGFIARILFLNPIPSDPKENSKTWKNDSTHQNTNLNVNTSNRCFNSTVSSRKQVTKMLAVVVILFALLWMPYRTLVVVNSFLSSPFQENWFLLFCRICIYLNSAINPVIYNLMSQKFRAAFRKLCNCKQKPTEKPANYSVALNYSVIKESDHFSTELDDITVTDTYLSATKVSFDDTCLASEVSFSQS
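Steps: seed TRHR cells overnight; add fluo-8 no-wash Ca dye, RT 30 min–1.5 h; record 10 s baseline; pin-transfer compounds; monitor fluorescence 1 cycle/s for the agonist window. Calcium increases flag candidate agonists.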
D1 antag: Antagonist of Human D 1 Dopamine Receptor: qHTS | HEK293 TREx D1 cells, calcium flux, dopamine EC80; hits give low values | activity change, negative = inhibition, % at 10 µM | hit rate 3.2% among 360,000 | AID 504652, 2011; in the data active means activity change below about -30%; further: on the % scale 0 is the no-effect control and ±100 the full control effect
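Antagonism measured as reduced calcium response to an EC80 dopamine addition following 180 s compound pre-read; cells were inducible HEK293 Trex D1 plated overnight at 30 C, read kinetically at 1 cycle/sec.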
D1 ag: Allosteric Agonists of the Human D1 Dopamine Receptor: qHTS; hit rate 1% among 360,000; AID 504660, 2011; activation, % at 2 µM; HEK293 T-REx D1 cells, calcium flux, agonist mode; further: 0% is about no effect
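Tetracycline-induced HEK293 TREx D1 cells, force-coupled to calcium signalling, were dye-loaded with a no-wash calcium kit. Compound was pin-added after a 10 s baseline. Fluorescence was read kinetically at 1 cycle/s for 180 s, with calcium rises flagged as agonism.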
D1 PAM: Potentiators of Human D1 Dopamine Receptor: qHTS. D(1A) dopamine receptor (Homo sapiens), P21728. HEK293 TREx D1 cells, calcium flux, dopamine EC20 potentiation. potentiation, % at 10 µM. hit rate 0.036% among 360,000; in the data active means potentiation above about 30%; further: 0% is about no effect
TRHR PAM: qHTS for Small Molecule Agonists and Allosteric Enhancers of Human TRH Receptor: Primary Screen for Enhancers; TRHR cells, fluo-8 calcium fluorescence, EC20 TRH enhancement; enhancement, % at 2 µM; hit rate 0.66% among 360,000; AID 493056, 2011; in the data active means enhancement above about 30%; further: 0% is about no effect
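Enhancer read-out: after compound pinning and an initial kinetic agonist-mode read, an EC20 of TRH (10 nM final) was injected and fluo-8 calcium signal (Ex 480/Em 530) followed at 1 s/cycle for 100 cycles in TRHR-expressing cells.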
An asterisk follows results filed as active; . = no result given; ! = not confirmed by another sample. A selection: hits, their analogues and other compounds. The true share with any hit is near 4.7%. Unless noted, no stated cut-off is given here; in the data, active means activation above about 30%; inactive means the rest.

SMILES	TRHR ag	D1 antag	D1 ag	D1 PAM	TRHR PAM
CC1CCN(C(=O)c2nc[nH]c2C(=O)N2CCc3ccccc3C2)CC1	-0.4	3.6	0.0	-2.2	5.6
COc1ccc(OC)c(CNc2ncc(-c3ccc(F)cc3)n2C)c1	-1.3	-55.0*	5.4	-13.1	-1.7
CCOc1ccccc1N(CC(=O)N1CCOCC1)S(=O)(=O)c1ccccc1	82.9*	-1.1	1.8	-2.7	5.3
O=C(NC1CC1)c1cc2cc(Br)ccc2s1	-0.3	-32.0*	6.8	-11.6	-4.6
CCc1cccc(NS(=O)(=O)c2ccc3c(c2)NC(=O)CO3)c1	0.0	8.5	7.5	-6.1	-5.0
Cc1ccc(C2=NN(C(=O)CN3C(=O)c4ccccc4S3(=O)=O)C(c3ccco3)C2)cc1 (stereo unspecified)	0.2	-76.4*	1.3	-6.1	-5.3
Cc1c2cnn(CC(=O)NC(C)C)c(=O)c2c(C)n1Cc1ccccc1Cl	0.1	-31.5*	1.5	-2.0	-3.2
CCc1ccc(-n2c(SC(CC)C(=O)N(CC)CC)nc3n[nH]c(C)c3c2=N)cc1 (stereo unspecified)	-0.7	15.0	3.5	4.3	-1.0
CCCCCCOc1ccc(N2C(=O)CC(N3CCN(C(=O)c4ccco4)CC3)C2=O)cc1 (stereo unspecified)	0.5	-40.8*	19.4	-3.8	0.3
Cc1cc(NS(=O)(=O)c2ccc(Nc3nc(-c4ccc(C)c(C)c4)cs3)cc2)no1	-0.7	-11.5	68.0*	-10.6	2.0
CCCC1=NN2C(=N)/C(=C\c3cc(C)n(Cc4ccccc4)c3C)C(=O)N=C2S1	0.3	-36.7*	149.9*	1.4	-1.0
O=C(Cn1cc(CNC(=O)c2ccccc2)nn1)Nc1cc(C(F)(F)F)ccc1Cl	-3.0	-2.4	-0.7	1.2	1.8
CC(=O)c1ccc(NC(=O)CO/N=C(\C)c2cccs2)cc1	-0.1	-35.6*	2.5	-1.3	-3.0
Cc1cccc(NC(=O)CCNS(=O)(=O)c2cccc3nonc23)c1	-1.0	-49.5*!	2.9	-3.1	3.9
CCNC(=S)N(CCc1c(C)[nH]c2ccc(Cl)cc12)Cc1cccnc1	-1.1	-43.1*	6.2	-6.2	18.2
CC(=O)c1ccc(OCc2cc(C(=O)N3CCC[C@H]3CO)no2)cc1	-0.4	-24.6	3.3	-3.1	-0.3
N#Cc1c(-c2ccccc2)[nH]c(=O)[nH]c1=O	-0.7	-34.9*	3.8	-0.5	1.0
O=C(CNC(=O)C1CCCCC1)Nc1ccccc1Cl	-0.5	-93.2*	2.4	15.6	-1.6
Cc1ccc(CCNC(=O)C2CC(=O)N(C3CCCCC3)C2)cc1 (stereo unspecified)	-0.6	-1.1	0.6	9.1	11.4
CCc1c(-c2ccccc2)nc2nc(C)c(C)nn12	0.1	-27.0	0.3	-2.4	36.7*
CCc1sc(C(=O)NCCCn2ccnc2)cc1Br	-1.6	6.3	1.9	-10.8	30.7*
O=C(Cc1cccc2ccccc12)Nc1c(F)cccc1F	-1.6	-35.5*	1.2	-5.3	3.6
O=c1c2ccccc2c(C=Nc2ccc(O)cc2)c(O)n1-c1nccs1	0.3	-0.2	0.5	-4.2	-3.4
CC(C)CCNC(=O)c1ccc2c(c1)nc1n2CCCCC1	-0.1	-5.7	0.6	1.9	1.7
CCOC(=O)C1CCCN(c2nc3ccccc3nc2C(C#N)C(=O)OCC)C1 (stereo unspecified)	1.5	-25.8	9.5	-13.6	-1.1
SMILES	TRHR ag	D1 antag	D1 ag	D1 PAM	TRHR PAM
CCCCc1c(C)[nH]c(C(=O)OCC)c1C	-0.6	19.9	2.3	3.4	7.3
C#CCOCCOCCOCCNc1nc(N2CCN(C(=O)CCCCCCCCCCNC(=O)Cn3cc(C[C@@H](C)O)nn3)CC2)nc(N2CCN(C(=O)CCCCCCCCCCNC(=O)[C@H](CCCCN)n3cc(CCCC(=O)O)nn3)CC2)n1	1.2	-1.1	9.0	-1.1	12.6
O=C(Nc1ccc(F)cc1)C1CCN(S(=O)(=O)c2ccc3c(c2)CCCN3C(=O)C2CCC2)CC1	0.1	-22.5	0.4	-6.5	-1.9
COc1ccccc1CNC(=O)COc1ccccc1OC	-0.1	11.3	3.8	-2.4	-3.3
Nn1c(Cc2cccc3ccccc23)nnc1SCCOc1ccc(Br)cc1	1.1	-24.7	11.1	-5.7	-11.4
CCCNC(=O)c1ccc2c(=O)c(O)c(-c3cccc(Br)c3)[nH]c2c1	-0.5	-35.9*	6.3	-8.3	4.9
CSC1=NCCN1C(=O)Cc1ccc(F)cc1	0.1	14.4	1.0	.	4.2
CCOC(=O)Nc1ccc2c(c1)N(C(=O)N1CCN(C)CC1)c1ccccc1S2	1.3	-64.1*	9.8	-11.3	-6.4
COc1ccc(CN(C)C(=O)C(Cc2ccccc2)NC(=O)c2ccccc2)c(OC)c1 (stereo unspecified)	-0.6	-23.7	13.6	0.6	-0.1
CCOC(=O)c1ccccc1NC(=O)CC(C)CC(=O)O (stereo unspecified)	0.6	7.6	7.4	-9.3	-1.1
COc1ccccc1NC(=O)C1=C(C)Nc2nc3ccccc3n2C1c1cccc(OC)c1OC (stereo unspecified)	0.2	13.9	-0.4	2.4	-0.6
COc1cccc(-c2cc(C(F)(F)F)n3nc(C(=O)N4CCCCC4c4cccnc4)cc3n2)c1 (stereo unspecified)	-0.9	-49.1*	1.1	-10.9	2.2
Cc1cccc(C)c1N(CC(=O)N1CCCC1)S(C)(=O)=O	0.6	-2.8	0.5	-3.4	3.2
CC(NCCCOc1cccc2ccccc12)c1ccccc1 (stereo unspecified)	1.2	1.0	38.9*	2.2	8.3
Nc1c(S(=O)(=O)c2ccccc2)c2nc3ccccc3nc2n1CCN1CCOCC1	0.8	8.8	3.3	-7.0	2.6
O=c1c2ccccc2nc(/C=C/c2cccc3ccccc23)n1-c1ccc(F)cc1F	0.4	3.6	0.6	-1.6	-8.2
COc1cccc(C(c2sc3ncnn3c2O)N2CCN(C(=O)c3ccco3)CC2)c1 (stereo unspecified)	-1.1	5.7	0.6	1.8	37.2*
COc1cc(SC)ccc1C(=O)OCC(=O)NC1CCCCC1	-0.1	-31.6*	0.8	2.0	1.9
COC(=O)[C@@]12CCCN1[C@H](c1ccc(-c3ccc(F)cc3)cc1)[C@H]1C(=O)N(C)C(=O)[C@H]12	-0.6	-44.2*	3.1	-1.9	-2.5
C=CCN(c1ccccc1Cl)S(=O)(=O)c1cccc(C(=O)NCCc2ccc(OC)cc2)c1	0.6	-32.1*	3.1	-8.5	0.7
CCc1nn(C(CC)C(=O)NCc2ccc(OC)c(OC)c2)c(=O)c2cc3oc(C)cc3n12 (stereo unspecified)	-2.0	40.9	0.5	4.5	41.3*
Cc1cc(=O)c(C(=O)O)nn1-c1cccc(C(F)(F)F)c1	0.1	12.8	-0.5	-2.9	-1.4
COc1ccc(CCNC(=O)COC(=O)CSc2ccc([N+](=O)[O-])cc2)cc1OC	3.1	-45.1*	6.2	-9.4	-6.7
COc1ccc(N2CCN(C(=O)C3CCCN(S(=O)(=O)c4ccc5c(c4)CCCN5C(C)=O)C3)CC2)cc1 (stereo unspecified)	-0.4	-23.9	0.9	-2.1	4.4
